In the supplement of paper PMC6992640:
± gives the standard deviation of the averaged measurements.

Experiments:
Assay in all cases: cell viability (% of vehicle); higher = less cytotoxic
Conditions in all cases: 10 µM; 72 h
HCI01 = test system: HCI01 (cells of a triple-negative basal-like breast cancer xenograft)
HCI03 = test system: HCI03 (cells of an ER-positive luminal breast cancer xenograft)
HCI09 = test system: HCI09 (cells of a triple-negative luminal androgen receptor type breast cancer xenograft)
HCI11 = test system: HCI11 (cells of an ER-positive luminal breast cancer xenograft)
HCI13 = test system: HCI13 (cells of an ER-positive luminal breast cancer xenograft)
HCI16 = test system: HCI16 (cells of a triple-negative basal-like breast cancer xenograft)
UCD52 = test system: UCD52 (cells of a triple-negative basal-like breast cancer xenograft)
WHIM2 = test system: WHIM2 (cells of a triple-negative basal-like breast cancer xenograft)
WHIM30 = test system: WHIM30 (cells of a triple-negative basal-like breast cancer xenograft)
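Further: PDX cells carrying CMV promoter-driven luciferase, viability read as total photon flux per second by IVIS imaging following D-luciferin, vehicle control 0.1% DMSO.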

| Structure (SMILES) | cell viability (HCI01) | cell viability (HCI03) | cell viability (HCI09) | cell viability (HCI11) | cell viability (HCI13) | cell viability (HCI16) | cell viability (UCD52) | cell viability (WHIM2) | cell viability (WHIM30) |
| --- | --- | --- | --- | --- | --- | --- | --- | --- | --- |
| NCC1OC(OC2C(CO)OC(OC3C(O)C(N)CC(N)C3OC3OC(CN)C(O)C(O)C3N)C2O)C(N)C(O)C1O.O=S(=O)(O)O (centres undefined) [Neomycin sulfate] | 90.1 ± 22 | 135 | 91.8 ± 9.7 | 95.9 | 79.9 ± 2.5 | 111 | 92.9 ± 8.6 | 102 ± 7.7 | 95.9 ± 4.7 |
| CCN(CC)CC#CCOC(=O)C(O)(c1ccccc1)C1CCCCC1 (centres undefined) [Oxybutynin] | 141 ± 10 | 130 | 132 ± 73 | 118 | 117 ± 17 | 134 | 82.9 ± 5.8 | 97.1 ± 30 | 148 ± 6.4 |
| CS(=O)(=O)O.N#CC1(c2ccc(NC(=O)c3cccnc3NCc3ccncc3)cc2)CCCC1 [Apatinib] | 140 ± 88 | 109 | 33.4 ± 8.3 | 65.4 | 65 ± 2 | 119 | 48.5 ± 6.5 | 85.3 ± 4.8 | 105 ± 19 |
| CCCS(=O)(=O)Nc1ccc(F)c(C(=O)c2c[nH]c3ncc(-c4ccc(Cl)cc4)cc23)c1F [Vemurafenib (PLX4032, RG7204)] | 118 ± 12 | 195 | 114 ± 7.1 | 98.3 | 106 ± 4.2 | 102 | 108 ± 1.8 | 102.2 ± 0.85 | 185 ± 5.3 |
| Cc1cn(-c2cc(/N=C(\O)c3ccc(C)c(Nc4nccc(-c5cnccn5)n4)c3)cc(C(F)(F)F)c2)cn1 [Radotinib(IY-5511)] | 89.5 ± 3.2 | 142 | 92.6 ± 13 | 92.9 | 80.9 ± 9.7 | 107 | 102 ± 10 | 100 ± 12 | 104 ± 27 |
| C=C1CCN(C(C)C(O)(Cn2cncn2)c2ccc(F)cc2F)CC1 (centres undefined) [Efinaconazole] | 119 ± 22 | 148 | 83.3 ± 19 | 91.5 | 126 ± 8.9 | 165 | 85.4 ± 5.2 | 95.9 ± 5.9 | 161 ± 25 |
| CCOC(=O)C(CCc1ccccc1)NC(C)C(=O)N1C(=O)N(C)CC1C(=O)O.Cl (centres undefined) [Imidapril HCl] | 105 ± 8.3 | 113 | 99.8 ± 7.1 | 102 | 126 ± 1.4 | 94.2 | 78 ± 3.8 | 105 ± 3.3 | 104 ± 10 |
| CN1CCc2nc(C(=O)NC3CC(C(=O)N(C)C)CCC3NC(=O)C(=O)Nc3ccc(Cl)cn3)sc2C1.Cc1ccc(S(=O)(=O)O)cc1.O (centres undefined) [Edoxaban tosylate monohydrate] | 102 ± 2.5 | 92.1 | 87.2 ± 11 | 91.2 | 109 ± 8.7 | 81.1 | 88.8 ± 16 | 96.4 ± 8.8 | 120 ± 4.4 |
| CN1CCCC1c1cccnc1.O=C(O)C(O)C(O)C(=O)O.O=C(O)C(O)C(O)C(=O)O (centres undefined) [Nicotine Difartrate] | 115 ± 7.3 | 107 | 126 ± 40 | 114 | 99.2 ± 3.9 | 98.7 | 100 ± 12 | 99.6 ± 9.8 | 121 ± 2.7 |
| CCOc1cc(C(CS(C)(=O)=O)N2C(=O)c3cccc(NC(C)=O)c3C2=O)ccc1OC (centres undefined) | 161 ± 13 | 149 | 112.6 ± 0.15 | 121 | 150 ± 16 | 135 | 117 ± 13 | 118 ± 7.6 | 140 ± 16 |
| Cl.Cl.NC(=NCCCCCCN=C(N)N=C(N)Nc1ccc(Cl)cc1)N=C(N)Nc1ccc(Cl)cc1 [Chlorhexidine HCl] | 99.4 ± 3 | 88.3 | 89.7 ± 3 | 76 | 96.44 ± 0.43 | 124 | 92.8 ± 7.6 | 108 ± 4.1 | 82.3 ± 3.8 |
| CC1OC(OC2C(CO)OC(OC3C(CO)OC(O)C(O)C3O)C(O)C2O)C(O)C(O)C1NC1C=C(CO)C(O)C(O)C1O (centres undefined) [Acarbose] | 112 ± 9.7 | 109 | 99 ± 8.6 | 88.2 | 117 ± 12 | 78.5 | 93.3 ± 9.7 | 86 ± 17 | 104 ± 29 |
| Cc1ccc(C(=O)c2cc(O)c(O)c([N+](=O)[O-])c2)cc1 [Tolcapone] | 70.6 ± 40 | 52.5 | 14.6 ± 1.4 | 57.5 | 64.16 ± 0.48 | 84.2 | 71.6 ± 18 | 117 ± 26 | 120 ± 7.5 |
| CC(C)(C)NCC(O)COc1nsnc1N1CCOCC1.O=C(O)C=CC(=O)O (centres undefined) [Timolol Maleate] | 115.9 ± 0.17 | 116 | 106 ± 5.1 | 107 | 89.5 ± 12 | 120 | 96.4 ± 1.9 | 93.1 ± 15 | 112 ± 6.8 |
| CCCCS(=O)(=O)NC(Cc1ccc(OCCCCC2CCNCC2)cc1)C(=O)O.Cl.O (centres undefined) [Tirofiban hydrochloride monohydrate] | 119 ± 1.7 | 123 | 107 ± 8.2 | 106 | 135 ± 8.5 | 101 | 91.9 ± 7.1 | 99.1 ± 24 | 113 ± 22 |
| Cc1cnc(C(=O)NCCc2ccc(S(=O)(=O)NC(=O)NC3CCCCC3)cc2)cn1 [Glipizide] | 104 ± 16 | 128 | 106 ± 16 | 108 | 93.1 ± 1.8 | 99.1 | 83.6 ± 5.6 | 87.2 ± 11 | 138 ± 12 |
| CC12CCC3c4ccc(O)cc4CCC3C1CCC2OC(=O)CCC1CCCC1 (centres undefined) [Estradiol Cypionate] | 168 ± 2.2 | 101 | 96.6 ± 4.5 | 93.1 | 180 ± 16 | 147 | 92 ± 6.5 | 110 ± 10 | 130 ± 12 |
| CC12CCC3c4ccc(O)cc4CCC3C1CC(O)C2O (centres undefined) [Estriol] | 132 ± 20 | 118 | 125 ± 36 | 91.7 | 152 ± 25 | 152 | 105 ± 16 | 98.4 ± 8.9 | 150 ± 11 |
| CCC(C(C)O)n1ncn(-c2ccc(N3CCN(c4ccc(OCC5COC(Cn6cncn6)(c6ccc(F)cc6F)C5)cc4)CC3)cc2)c1=O (centres undefined) [Posaconazole] | 123 ± 2.6 | 78 | 59.1 ± 18 | 64.1 | 79.9 ± 3.4 | 94.5 | 74.8 ± 6.6 | 86.8 ± 13 | 105 ± 18 |
| CCOC(=O)C1=C[C@]2(CC)CCCN3CCc4c(n1c1ccccc41)[C@@H]32 [Vinpocetine] | 107 ± 21 | 108 | 94.4 ± 14 | 106 | 88.5 ± 11 | 112 | 110 ± 9 | 93.4 ± 7.8 | 125 ± 11 |
| COCCOC(=O)C1=C(C)NC(C)=C(C(=O)OC(C)C)C1c1cccc([N+](=O)[O-])c1 (centres undefined) [Nimodipine] | 136 ± 0.51 | 107 | 128 ± 25 | 115 | 87.6 ± 5.7 | 121 | 114 ± 5.1 | 132 ± 7.9 | 157 ± 28 |
